Compound activity (PubChem BioAssay)
Only some compounds are listed: those with a hit (about 15% of all), similar ones and a draw of the others.
ELG1 repair inh: inhibitors of ELG1-dependent DNA repair in HEK293T cells; HEK293T ELG1-luciferase reporter, luminescence, 16 h; DNA damage induced by 5-fluorouridine; Potency, µM (series often up to 46.1 µM), inactives show at the highest dose activity change, negative = inhibition, hits mostly inhibitors; hit rate 2.3% among 330,000; AID 504467; also: nearly all actives have a fitted effect of over 55% in size
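In this reporter screen, reduction of luminescence relative to DMSO vehicle indicated activity. Compounds and 5-fluorouridine were added together to 2,000 cells per well, incubated for 16 hr at 37 °C, then developed with ONE-Glo.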
VP16 counter: Gal4-VP16 reporter inhibition counter-screen; hit rate 3.5% among 310,000; Potency, µM (top dose mostly 53.6 µM), inactives show at the highest dose activity, negative = inhibition, most hits filed as inhibitors; Drosophila S2 Gal4-VP16 UAS-luciferase, luminescence, 20 h;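 also: Gal4-VP16 expression switched on by copper sulfate through the metallothionein promoter; nearly all actives have a fitted effect of over 50% in size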
RORgamma inh: blocks mouse ROR gamma transcriptional activity; P51450; Drosophila S2 Gal4-RORgamma UAS-luciferase reporter, 20 h; Potency, µM (top dose mostly 53.6 µM), inactives show at the top dose activity change, negative = inhibition, most hits filed as inhibitors; hit rate 5.4% among 310,000; AID 2551; also: nearly all actives have a fitted effect of over 60% in size
Target sequence (P51450 whole entry, looked up, the tested form may be a part): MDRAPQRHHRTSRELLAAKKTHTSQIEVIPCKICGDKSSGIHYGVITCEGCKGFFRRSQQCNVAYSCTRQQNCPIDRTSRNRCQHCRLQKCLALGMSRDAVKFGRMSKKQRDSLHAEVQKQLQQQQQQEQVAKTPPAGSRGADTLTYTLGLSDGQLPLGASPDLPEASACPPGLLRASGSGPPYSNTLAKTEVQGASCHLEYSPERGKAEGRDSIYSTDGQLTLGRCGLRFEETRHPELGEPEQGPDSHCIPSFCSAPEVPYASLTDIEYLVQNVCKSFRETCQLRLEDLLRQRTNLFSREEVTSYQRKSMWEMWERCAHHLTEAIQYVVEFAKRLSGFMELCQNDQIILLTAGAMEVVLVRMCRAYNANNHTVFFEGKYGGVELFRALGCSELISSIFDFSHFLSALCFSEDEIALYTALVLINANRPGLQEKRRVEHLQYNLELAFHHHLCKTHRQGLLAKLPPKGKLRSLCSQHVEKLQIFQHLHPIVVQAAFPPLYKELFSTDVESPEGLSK
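Read-out: Photinus luciferase luminescence; inhibitors lower reporter signal. Insect Schneider cells with Gal4-ROR gamma fusion under metallothionein promoter, UAS reporter; 700 uM final copper sulfate induction, 20 hr, ambient temperature.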
12-LOX inh: ALOX12 (human) lipoxygenase inhibition. P18054. purified 12hLO, xylenol orange hydroperoxide absorbance. Potency, µM (series often up to 108 µM), inactives show at the highest dose activity change, negative = inhibition, actives largely listed as inhibitors. hit rate 1.1% among 580,000. AID 1671190
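Purified human 12hLO at 150 nM in 25 mM Hepes, 0.01% Triton X-100, pH 7.0, preincubated 15 min at room temperature with compound. Reaction started with 40 uM arachidonic acid, 30 min at room temperature. Hydroperoxide measured by Fe-xylenol orange, 573/405 nm absorbance ratio.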
TDP1 cell noCPT: qHTS for Inhibitors of human tyrosyl-DNA phosphodiesterase 1 (TDP1): qHTS in cells in absence of CPT | Potency, µM (titrated, usually from 46.2 µM), inactives show at the top dose activity change, negative = growth inhibition, usual class: inhibitors | hit rate 15% among 420,000 | DT40 Tdp1-/- hTDP1 cells, no CPT, ATP luminescence, 48 h | AID 686978, 2013; also: nearly all actives have a fitted effect of over 55% in size
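Cells were dispensed at 400 per well, compounds added by pin tool, plates incubated ≥48 hr at 37 °C, then CellTiter-Glo added for 30 min at room temperature before luminescence reading. Line: DT40 Tdp1-/- complemented with hTDP1; camptothecin omitted.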
DT40 TDP1 CPT: growth inhibition of DT40 Tdp1-/-;hTDP1 cells with camptothecin (screen for TDP1 inhibitors). Potency, µM (titrated, usually from 46.2 µM), inactives show top-dose activity change, negative = growth inhibition, hits mostly inhibitors. hit rate 12% among 420,000. chicken DT40 Tdp1-/-;hTDP1 cells + 20 nM CPT, ATP luminescence, 48 h; also: nearly all actives have a fitted effect of over 55% in size
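Chicken DT40 Tdp1-/- cells stably complemented with human TDP1 were seeded at 400 cells/well in medium containing 20 nM camptothecin, exposed to pin-transferred compounds, and grown at 37 °C for at least 48 hr. Viability was read as ATP luminescence.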
Starred values were filed as active, the others as inactive; [ ] = remark or other dose. Calls follow the shape of the dose curve; as a rule, active = well fitted curve in the direction sought with a large enough effect; inconclusive = small, poorly fitted or top-dose-only effect, or another doubt; inactive = no such curve, though single readings can be large; an effect the other way counts as inactive or inconclusive. % is scaled to controls: 0 for no effect and ±100 for the full control effect; potency is read from the fitted curve at half-maximal effect.

What do the screens show for `Cc1cc(C)n(-c2nc3ccccc3nc2N2CCCCCC2)n1`?
ELG1 repair inh: 1%; VP16 counter: -12%; RORgamma inh: 11µM*; 12-LOX inh: -14%; TDP1 cell noCPT: inconclusive; DT40 TDP1 CPT: inconclusive

What do the screens show for `O=C(CSc1nc(-c2ccccc2)c(-c2ccccc2)o1)NC1CCS(=O)(=O)C1` (configuration not stated)?
ELG1 repair inh: 23µM*; VP16 counter: 8%; RORgamma inh: 11%; 12-LOX inh: 10%; TDP1 cell noCPT: inconclusive; DT40 TDP1 CPT: -11%

What do the screens show for `CCc1ccc(Sc2cc(C(=O)NC(C)CC)c3ccccc3n2)cc1` (configuration not stated)?
12-LOX inh: 0%; TDP1 cell noCPT: 16µM*; DT40 TDP1 CPT: 16µM*

How did FC(F)(F)c1cc(CCN2C(=S)NC[C@@H]2CC2CCCCC2)cc(C(F)(F)F)c1 do in these assays?
ELG1 repair inh: -14%; VP16 counter: 6.3µM*; RORgamma inh: 2.2µM*; 12-LOX inh: inconclusive; TDP1 cell noCPT: inconclusive; DT40 TDP1 CPT: inconclusive

How did CC1=C(C(=O)Nc2cccc(C(F)(F)F)c2)C2(CCCCCC2)OC1=O do in these assays?
12-LOX inh: -24%; TDP1 cell noCPT: inconclusive; DT40 TDP1 CPT: 16µM*

What do the screens show for `CC(C)COC(=O)N1CCCCC1c1cc(C(=O)Nc2ccc3c(c2)OCO3)no1` (configuration not stated)?
12-LOX inh: 6%; TDP1 cell noCPT: -51%; DT40 TDP1 CPT: -58%

Results for Cc1nn(C)c(C)c1CCC(=O)N1C[C@@H](Oc2cccnc2)C[C@H]1C(=O)NC1CC1 ?
12-LOX inh: 20%

What do the screens show for `Clc1ccc(-c2cn(-c3ccccc3)c3[n+]2CCS3)cc1`?
ELG1 repair inh: -12%; VP16 counter: -4%; RORgamma inh: -13%; 12-LOX inh: -2%; TDP1 cell noCPT: 6.5µM*; DT40 TDP1 CPT: inconclusive

How did COc1ccc(CN2CCOCC2)cc1Br do in these assays?
ELG1 repair inh: 14%; VP16 counter: 3%; RORgamma inh: -23%; 12-LOX inh: 27%; TDP1 cell noCPT: 21%; DT40 TDP1 CPT: 1%

What do the screens show for `CCN(CC)S(=O)(=O)c1ccc(N/N=C/c2cc(OC)ccc2O)nc1`?
ELG1 repair inh: 18%; VP16 counter: 11µM*; RORgamma inh: 4.5µM*; 12-LOX inh: -16%; TDP1 cell noCPT: 6.5µM*; DT40 TDP1 CPT: 5.8µM*

How did CC1(COS(N)(=O)=O)CCCCC1 do in these assays?
ELG1 repair inh: 17%; VP16 counter: 2%; RORgamma inh: inconclusive; TDP1 cell noCPT: -19%; DT40 TDP1 CPT: 0.46µM*

What do the screens show for `CN(CCCCOc1ccc(F)cc1)Cc1ccccc1`?
ELG1 repair inh: -22%; VP16 counter: 4%; RORgamma inh: 2%[1.91 µM]; 12-LOX inh: 1.1µM*; TDP1 cell noCPT: -2%; DT40 TDP1 CPT: -15%

What do the screens show for `Cn1c(=O)c2c(nc(SCCCCC#N)n2Cc2ccccc2Cl)n(C)c1=O`?
12-LOX inh: 8%

Results for CCC(C)NC(=O)CCNC(=O)NCc1ccccc1 (configuration not stated) ?
12-LOX inh: 7%

Results for Cc1noc(C)c1C(=O)N1CCn2c(nnc2-c2cncc(Br)c2)C1 ?
12-LOX inh: 17%[6.33 µM]

What do the screens show for `COc1ccc(C(=O)Nc2ccc(-c3nc4ccccc4o3)cc2)cc1`?
12-LOX inh: -30%

What do the screens show for `CC(C)C[C@@H](NC(=O)C1=C[C@@H](NC(=O)CC(C)(C)C)[C@@H](O)[C@H](O)C1)C(N)=O`?
12-LOX inh: 27%[176 µM]

What do the screens show for `CCc1cccc(NS(=O)(=O)c2ccc3c(c2)CC(C)N3C(=O)C2CC2)c1` (configuration not stated)?
12-LOX inh: inconclusive; TDP1 cell noCPT: 3.7µM*; DT40 TDP1 CPT: 6.5µM*

Results for O=C(CCn1nc(-c2ccccc2)c2ccccc2c1=O)N1CCN(c2ccccc2)CC1 ?
ELG1 repair inh: inconclusive; VP16 counter: 0%; RORgamma inh: 0%; 12-LOX inh: 0%; TDP1 cell noCPT: 23µM*; DT40 TDP1 CPT: 16µM*

What do the screens show for `NNC(=O)COc1ccc2oc3c(c2c1)CCCC3`?
ELG1 repair inh: -5%; VP16 counter: -3%; RORgamma inh: -14%; 12-LOX inh: 15%; TDP1 cell noCPT: -4%; DT40 TDP1 CPT: -3%

Results for CCOc1ccccc1-n1c(SCC(=O)Nc2ccc(CC)cc2)nc2n[nH]c(C)c2c1=N ?
ELG1 repair inh: -19%; VP16 counter: inconclusive; RORgamma inh: inconclusive; TDP1 cell noCPT: 13µM*; DT40 TDP1 CPT: 12µM*

How did CCS(=O)(=O)N1CCc2cc(C(=O)CSc3nnc(C4CC4)n3Cc3ccccc3)ccc21 do in these assays?
12-LOX inh: 19%

How did Cc1cccc(C)c1NC(=O)CN(C)S(=O)(=O)c1c(C)noc1C do in these assays?
12-LOX inh: 8%

What do the screens show for `COc1ccccc1CNC(=O)c1cn(C)c(=O)c2cc(OC)c(OC)cc12`?
ELG1 repair inh: 8%; VP16 counter: -6%; RORgamma inh: 30%; 12-LOX inh: 0%; TDP1 cell noCPT: 21µM*; DT40 TDP1 CPT: 18µM*

Results for COC(=O)C1=C(O)/C(=C\c2cc(C)n(-c3ccccc3F)c2C)N=C1C ?
ELG1 repair inh: -3%; VP16 counter: -13%; RORgamma inh: 0%; 12-LOX inh: inconclusive; TDP1 cell noCPT: -23%; DT40 TDP1 CPT: -19%

What do the screens show for `COc1cc(C2c3sc(=O)[nH]c3SC3C(=O)N(c4ccc(Br)cc4)C(=O)C32)ccc1O` (configuration not stated)?
ELG1 repair inh: 12%; VP16 counter: -10%; RORgamma inh: -22%; 12-LOX inh: 40µM*; TDP1 cell noCPT: -9%; DT40 TDP1 CPT: 1%

What do the screens show for `CCN1C(=O)C2(CCN(S(=O)(=O)c3ccc(Cl)c(C)c3)CC2)c2ccccc21`?
12-LOX inh: 36%

How did Cc1cc(Cl)ccc1S(=O)(=O)N1CCc2nn(C)c(=O)n2CC1 do in these assays?
12-LOX inh: 5%

Results for CCc1ccc(/C=C2\SC(=S)N(CCCC(=O)N3CCCC3)C2=O)cc1 ?
12-LOX inh: -17%; TDP1 cell noCPT: inconclusive; DT40 TDP1 CPT: inconclusive

How did S=C(NCCCN1CCOCC1)NC1CC1 do in these assays?
ELG1 repair inh: 5%; VP16 counter: 6%; RORgamma inh: -10%; 12-LOX inh: -4%; TDP1 cell noCPT: 4%; DT40 TDP1 CPT: -9%

Results for CCCCC(=O)N/N=C/c1sccc1C ?
ELG1 repair inh: 29%; VP16 counter: 0%; RORgamma inh: -12%; 12-LOX inh: -2%; TDP1 cell noCPT: -1%; DT40 TDP1 CPT: 31%
